Measurements published in PubChem BioAssay (NCATS).
Activity calls are given as the source filed them. A call without a number means that no potency is given here. Calls come from the whole dose curve; as a rule, active = well fitted cell-killing curve with a large enough effect; inconclusive = small, poorly fitted or top-dose-only effect; inactive = flat fitted curve, though single readings scatter.

Test: Cell Viability - LYMP1-002 - Assay at 24 hr (AID 993)
Settings: LYMP1-002 lymphoblastoid cells viability; series mostly up to 92.2 µM
Source text: NIH Chemical Genomics Center [NCGC]
NIH Molecular Libraries Screening Centers Network [MLSCN]
National Institutes of Environmental Health Sciences [NIEHS]
National Toxicology Program [NTP]
We have developed a 1536-well cell-based assay for quantitative high throughput screening (qHTS) against a number of cell lines to determine in vitro cytotoxicity of small molecules. This particular assay uses a human lymphoblastoid cell line (LYMP1-002) purchased from Coriell Institute for Medical Research.
NCGC Assay Protocol Summary:
The CellTiter-Glo luminescent cell viability assay (Promega) is a homogeneous method to measure the number of viable cells in culture. The end point readout of this assay is based on quantitation of intracellular ATP, an indicator of metabolic activity, using the luciferase reaction. Luciferase catalyzes the oxidation of beetle Luciferin to oxyluciferin and light in the presence of ATP. The luminescent signal is proportional to amount of ATP present.
Using the CellTiter-Glo luminescent cell viability assay, the amount of cellular ATP was measured in the lymphoblastoid cell line with complete culture medium following compound treatment for 24 hours. The assay was performed in opaque white Kalypsys 1536-well plates. In the screen, tetraoctylammonium bromide was used as positive control. Library compounds were measured for their ability to cause acute toxicity in the cell line, as reflected by a decrease in intracellular ATP levels, in a concentration-dependent manner. […] AC50 values were determined from concentration-response data modeled with the standard Hill equation.
qHTS protocol for CellTiter Glo lymphoblastoid cellular assay
[Step] [Parameter] [Value] [Description]
1. Reagent; 5 uL; 2500 lymphoblastoid cells/well
2. Time; 5 hr; 37 C incubation
4. Controls; 23 nL; Tetraoctylammonium bromide 6.4pM to 92 uM
5. Time; 24 hr; 37 C incubation
6. Reagent; 5 uL; CellTiter Glo reagent
7. Time; 30 min; Room Temperature
8. Detection; Luminescence; Viewlux plate reader
Keywords: cell viability, cytotoxicity, lymphoblastoid cell line, luminescence, NTPHTS, NTPHTS_NCGC, NIEHS, DSSTox, MLSMR, MLSCN, NIH Roadmap, qHTS, NCGC

SMILES | Potency
Nc1cccc([N+](=O)[O-])c1 | inactive
CC(C)CCOC(=O)/C=C/c1ccccc1 | inactive
CC(=O)c1ccccn1 | inactive
C=CCCCCCCC=C | inactive
O=C(O)c1ccc(Cl)cc1Cl | inactive
CCCCOCCOCCSC#N | inactive
CCOc1cc(OCC)c(C(C)=O)cc1OCC | inactive
Cc1ccccc1C(=O)O | inactive
O=[N+]([O-])c1ccc(Cl)cc1Cl | inactive
CC(=O)OCc1ccco1 | inactive
COC(=O)CCCC(=O)OC | inactive
OC(CCl)CCl | inactive
NC(=S)NNC(N)=S | inactive
Cc1cccc(C)c1O | inactive
C=CCn1c(=O)n(CC=C)c(=O)n(CC=C)c1=O | inactive
CC(=O)Nc1ccc(N)cc1 | inactive
Cc1ccc(C)c(N)c1 | inactive
O=C1OC(=O)c2c(Cl)c(Cl)c(Cl)c(Cl)c21 | inactive
CCN(CC)c1cccc(O)c1 | inactive
CCOCCOCC | inactive

SMILES | Potency
O=C1C=CCCC1 | inactive
CC(=O)Nc1ccc(C)cc1 | inactive
c1ccsc1 | inactive
COc1cccc2sc(N)nc12 | inactive
O=C(O)CNC(=O)c1ccc(CO)o1 | inactive
CC(CCl)OC(C)CCl (stereo not given) | inactive
C=C(C)C(=O)OCCCCCC | inactive
c1ccc2[nH]cnc2c1 | inactive
N#CCc1ccccc1[N+](=O)[O-] | inactive
Cc1nc2ccc(Cl)cc2[nH]1 | inactive
CC(N)CN (stereo not given) | inactive
Nc1ccc(F)cc1F | inactive
O=[N+]([O-])c1cccc(C(F)(F)F)c1 | inactive
Cc1cc(C)c(N)cc1C | inactive
CC(=O)c1ccccc1[N+](=O)[O-] | inactive
CC(C)=C1CCC(C)CC1=O (stereo not given) | inactive
O=Cc1ccc(C(=O)O)cc1 | inactive
CCCCN(CCO)CCCC | inactive
Nc1ccc([N+](=O)[O-])c(N)c1 | inactive
CCCCCCCCN | inactive
